Measured values: PubChem BioAssay
Unmarked numbers belong to inactive results. The rule behind the calls is not given here.

Molecular target: Pantothenate synthetase (Mycobacterium tuberculosis (strain ATCC 25618 / H37Rv)) (UniProt P9WIL5)
Experiment: Coupled enzyme confirmation of inhibitors against recombinant Mtb PanC (AID 375);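 note: 0% = full reaction with vehicle and 100% = no enzyme background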
Conditions: coupled enzyme assay; at 10 µM, hits give high values

Chain of Pantothenate synthetase (Mycobacterium tuberculosis (strain ATCC 25618 / H37Rv)) (P9WIL5 whole entry, looked up): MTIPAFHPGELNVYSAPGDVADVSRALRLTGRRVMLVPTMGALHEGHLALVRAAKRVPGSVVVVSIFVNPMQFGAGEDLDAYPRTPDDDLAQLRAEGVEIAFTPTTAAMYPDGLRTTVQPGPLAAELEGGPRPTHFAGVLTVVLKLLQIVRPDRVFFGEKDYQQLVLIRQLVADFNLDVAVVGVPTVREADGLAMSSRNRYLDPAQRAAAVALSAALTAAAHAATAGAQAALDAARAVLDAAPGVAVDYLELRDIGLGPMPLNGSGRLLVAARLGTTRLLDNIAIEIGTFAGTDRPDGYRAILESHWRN

SMILES	inhibition [%]
CCCn1c2ccccc2c2nnc(SCC(=O)Nc3ncccn3)nc21	8
COc1cccc(NC(=O)N2CCCC2C(=O)Nc2ccc3c(c2)OCO3)c1 (centres undefined)	4
CCOC(=O)N1CCN(C(=O)CSc2nnc(Cc3ccccc3)o2)CC1	0
C=CCn1c2ccccc2c2nnc(SCC(=O)NC(C(=O)OC)C(C)C)nc21 (centres undefined)	4
CC(C)Cn1c(N)c(C(=O)COC(=O)c2ccc3c(c2)OCCO3)c(=O)n(C)c1=O	0
OCC(O)CN1CCN(c2ccccc2)CC1 (centres undefined)	0
Cc1ccc2[nH]c(=O)c3cc(C(=O)NCCN4CCN(C)CC4)sc3c2c1	0
OC(CN1CCN(c2ccccc2)CC1)c1ccc2c(c1)CCN2 (centres undefined)	0
COCC(=O)Nc1c(C(=O)Nc2ccccc2OC)oc2ccccc12	1
CC(OC(=O)c1cccc(NS(C)(=O)=O)c1)C(=O)Nc1ccc(N2CCOCC2)cc1 (centres undefined)	0
O=C(CN1CCC(n2nnc3ccccc32)CC1)Nc1ccc2c(c1)CCC2	0
COC(=O)c1cc(Br)c(=O)n(CCc2ccc(F)cc2)c1	0
CC(C)(C)c1cc(CCC(=O)N2CCNCC2)c(C(C)(C)C)cc1O	0
COc1ccc(NC(=O)CSc2nnc(Cc3cccn3C)n2-c2ccc(F)cc2)cc1	0
CCOC(=O)c1cc(-c2ccc(Cl)s2)nc2c1c(C)nn2C	0
Clc1ccc(Cn2c(CN3CCCC3)nc3ccccc32)cc1	8
Cc1cccc(N2CN=c3s/c(=C\c4ccncc4)c(=O)n3C2)c1	6
COC(=O)c1ccc(CSc2nc3ccccc3s2)o1	0
COc1ccc(C)cc1NC(=O)CCC(=O)Nc1ccc2nc(N3CCN(C)CC3)cc(C)c2c1	0
COc1ccc(C2C(C#N)=C(N)OC3=C2C(=O)CC(C)C3)c(OC)c1OC (centres undefined)	0
COc1ccc(-n2c(Cc3cccn3C)nnc2SCC(=O)Nc2ccc(Cl)cc2)cc1	0
CCOC(=O)CSc1nnc2n1C(C)(C)Cc1ccccc1-2	3
O=C(C1CCCO1)N1CCN(S(=O)(=O)c2ccccc2)CC1 (centres undefined)	0
Cc1[nH]n2c(=O)cc(Cc3ccccc3)nc2c1C#N	0
O=C(c1ccco1)N1CCN(S(=O)(=O)c2ccc3c(c2)CCN3C(=O)C2CCC2)CC1	0

SMILES	inhibition [%]
O=c1c2ccccc2nnn1CSc1nnc2sc3ccccc3n12	0
CCOC(=O)N1CCN(C(=O)CSc2nnc(-c3cccc(Cl)c3)o2)CC1	0
CCCn1nc(NS(=O)(=O)c2ccccc2)c2cc3ccccc3nc21	1
CCOC(=O)c1sc2nc(SCC#N)n(CCCN3CCCC3=O)c(=O)c2c1C	0
CCOc1cc(C)c(Cl)cc1S(=O)(=O)N(C)C	5
O=c1[nH]c2c(s1)C(c1ccco1)C1C3CCC(C3)C1S2 (centres undefined)	0
Cc1nn(-c2nc3ccccc3s2)c(C)c1Oc1ccccc1O	2
O=C(c1ccc(Cl)cc1)N1CCCOC1	4
Cc1cc2c(nn1)CCC/C2=N\O	2
CCC(=O)N/C(N)=N/c1nc(C)c2cc(OC)ccc2n1	0
CC(=O)N1CCC2(CC1)CC(=O)c1cc(OCC(=O)NCc3ccc(C)cc3)ccc1O2	3
CN1CCN(S(=O)(=O)c2ccc(NC(=O)Nc3cccc(Cl)c3)cc2)CC1	1
Cc1ccc(OCC(O)Cn2c(=N)n(CCN3CCCCC3)c3ccccc32)cc1 (centres undefined)	0
Cc1cc(C)c2ccc(N)nc2c1O	0
c1cncc(-c2nnc3n2N=C(c2cccs2)CS3)c1	6
COCCOC(=O)C1=C(N)OC2=C(C(=O)CC(C)(C)C2)C1c1cccnc1 (centres undefined)	0
Cn1c(=O)[nH]c(=O)c2c1nc(N1CCCCC1)n2CCSc1ncccn1	0
COC(=O)c1cc(-c2c(C)oc3cc(O)ccc3c2=O)c(C)o1	3
CC(=O)Nc1ccccc1-c1nc2ccc(C(=O)N3CCN(c4ccccc4)CC3)cc2[nH]c1=O	7
CCSc1cc(C2C(C(=O)OC)=C(C)NC3=C2C(=O)CCC3)c(C)o1 (centres undefined)	0
COC(=O)c1ccc(COc2ccc(C3C4=C(CCCC4=O)Nc4onc(C)c43)cc2)cc1 (centres undefined)	0
COc1ccc(-c2nnc(SCC(=O)N3CCCCC3)o2)cc1OC	0
COc1ccc(C2c3c(-c4ccccc4O)n[nH]c3C(=O)N2CCc2ccc(OC)c(OC)c2)cc1 (centres undefined)	0
CCOC(=O)C1C(=O)OC(C)(C)C1C(C)C(=O)c1ccc(OC)cc1 (centres undefined)	0
CCOc1cc(C2NC(=O)NC(O)(C(F)(F)F)C2C(=O)c2ccccc2)ccc1OC (centres undefined)	3

SMILES	inhibition [%]
CN/C=C1\C(=O)C(C)(C)Oc2ccc3ccc(=O)oc3c21	9
Cc1cc2n(n1)C(c1ccccc1)Nc1ccccc1-2 (centres undefined)	7
CCOC(=O)C(NC(=O)OC(C)C)(Nc1nccs1)C(F)(F)F (centres undefined)	2
Cc1nc2ccccc2c2oc(C(=O)N3CCC(N4CCCCC4)CC3)cc12	0
COCCN(CC(=O)NC1CCCCC1)C(=O)CSc1nc2ccccc2o1	0
COc1ccc(N2CCN(C(=O)Cc3ccc(-n4c(=O)[nH]c5ccccc5c4=O)cc3)CC2)cc1	6
C=CCn1c(SCC(=O)Nc2ccccc2OC)nnc1-c1ccccn1	3
CCN(C(=O)c1cn(C)c(=O)c2cc(OC)c(OC)cc12)c1ccccc1C	6
Cc1ccc(S(=O)(=O)NCCCNC(=O)N2CCOCC2)cc1	0
CCOC(=O)CNC(=O)c1c(C)nn(-c2ccccc2)c1Cl	0
CCOC(=O)n1c(=O)oc2cc(S(=O)(=O)N3CCCCC3)ccc21	7
Cc1cccc2cc(C#N)c(NCCNC(=O)NC3CCCCC3)nc12	1
Cc1c(NC(=O)c2ccc(COc3ccc4ccccc4c3)o2)c(=O)n(-c2ccccc2)n1C	0
CCN(CC)C(=O)C1CCN(CC2CC=CCC2)CC1 (centres undefined)	0
CC(=O)c1ccc(OC(=O)c2cccs2)cc1	0
Oc1ccc(Cl)cc1-c1cc(-c2ccccc2)n[nH]1	0
O=C1OC(c2ccc(O)cc2)(c2ccc(O)cc2)c2ccccc21	4
CCN(CC)C(=O)CSC1=C(C#N)C(c2ccco2)C(C(=O)OCCOC)=C(C)N1 (centres undefined)	0
CC1(C)C2CCC1(CS(=O)(=O)NCc1ccc(C(=O)O)cc1)C(=O)C2 (centres undefined)	0
Cc1cc(NC(=O)CN2CCC(O)(c3cccc(F)c3)CC2)no1	0
Cc1noc(C)c1C(=O)N1CCN(C(=O)c2sc3cc(Cl)ccc3c2Cl)CC1	7
CCCc1nnc(SCC(=O)N2CCOCC2)n1Cc1ccco1	0
O=C(NCc1ccccc1)C1CCCN(S(=O)(=O)c2cccnc2)C1 (centres undefined)	0
COCCn1c(C)cc(C(=O)CSc2nc3ccccc3c(=O)[nH]2)c1C	0
COCCn1c(SCC(=O)Nc2nnc(C)s2)nnc1-c1ccncc1	7

SMILES	inhibition [%]
CCCCOc1ccc(C2C3CN(C(=O)OCC)CC=C3C(C#N)=C(N)C2(C#N)C#N)cc1OC (centres undefined)	0
C=CCSc1nnc(Cc2c(C)[nH]c3ccccc23)o1	0
Cc1nc2nc(Cc3ccccc3)[nH]n2c(=O)c1Cc1ccccc1	5
c1ccc2c(c1)C(=Nn1cnnc1)c1ccccc1-2	0
O=C(OCN1C(=O)c2ccccc2C1=O)c1ccc2c(=O)n3c(nc2c1)CCC3	0
CSc1ccccc1C(=O)NC1CC2CCC1C2 (centres undefined)	0
Cc1nc2sc(C(c3cccc(F)c3)N3CCC(C)CC3)c(O)n2n1 (centres undefined)	0
O=C(CN1C(=O)CC(c2ccco2)Sc2ccccc21)Nc1ccccc1F (centres undefined)	0
COc1ccc(-c2c(C(F)(F)F)oc3c(CN4CCN(C)CC4)c(O)ccc3c2=O)cc1	4
O=C(Cn1cc2c(n1)CCCCC2)N1CCc2ccccc21	0
CCOc1ccc(S(=O)(=O)n2nc(C)cc2C)c2ccccc12	0
Cc1ccc(S(=O)(=O)N2CCN(C(=O)CN3CCOCC3)C2C(C)C)cc1 (centres undefined)	0
COc1cccc(N(C(C)=O)c2nc(C)cc(C)c2C#N)c1	0
O=C(CCCC(=O)N(CC(=O)NC1CCCCC1)Cc1ccc2c(c1)OCO2)Nc1ccccn1	2
Cc1oc2cc3c(C(=O)OCCN(C)C)c(C)oc3cc2c1C(=O)OCCN(C)C	0
CC(C)(C)n1ncc2c(=O)n(CC(=O)NCc3ccco3)cnc21	11
CC(=O)Nc1ccc(OC(=O)c2cccnc2)cc1	0
CCOC(=O)c1c(C)[nH]c(C(=O)COC(=O)c2ccc(F)c(S(=O)(=O)N3CCOCC3)c2)c1C	4
C[C@]12CC[C@@H]3c4ccc(O)cc4CC[C@H]3[C@@H]1CCC2=O	6
COc1ccc(S(=O)(=O)NCCCN2CCOCC2)c2ccccc12	0
CCOC(=O)c1sc(NC(=O)c2c(C)nn(Cc3ccccc3)c2C)cc1C	0
O=C(O)C1CCCCC1C(=O)NCCc1ccccc1 (centres undefined)	0
O=C(NCC1COCCO1)C1CCN(S(=O)(=O)c2ccccc2)CC1 (centres undefined)	3
CC1Cc2ccccc2N1S(=O)(=O)c1ccc2c(c1)n(C)c(=O)c(=O)n2C (centres undefined)	0
